Experimental data taken from the supplement of paper PMC13380429.

Test system: Vero E6 infected with SARS-CoV-2
Assay: inhibition of SARS-CoV-2 cytopathic effect; higher = more antiviral protection, active = above 15
Conditions: 48 h

Measured: inhibition of SARS-CoV-2 cytopathic effect

NC(=O)c1cnc(N[C@@H]2CCCC[C@@H]2N)nc1Nc1cccc(-n2nccn2)c1
inactive: 1 nM -1.26% | 8.33 nM -0.3% | 100 nM 2.11% | 833.33 nM -0.39%
active: 10000 nM 24.4%

CC(C)C[C@@H]1NC(=O)[C@@H](C(C)C)NC(=O)[C@@H]2CCCN2C(=O)[C@@H](CC(=O)O)NC(=O)[C@@H](Cc2c[nH]c3ccccc23)NC1=O
inactive: 1 nM -2.63% | 8.33 nM 1.4% | 100 nM -0.29% | 833.33 nM -0.26% | 10000 nM -0.15%

CSc1ccc(C(=O)c2[nH]c(=O)[nH]c2C)cc1 [enoximone]
inactive: 1 nM -4.27% | 8.33 nM -5.05% | 100 nM -6.45% | 833.33 nM -4.44% | 10000 nM -2.39%

COc1cc(C(=O)OCCCN2CCCN(CCCOC(=O)c3cc(OC)c(OC)c(OC)c3)CC2)cc(OC)c1OC [dilazep]
inactive: 1 nM 0.92% | 8.33 nM 1.04% | 100 nM -0.17% | 833.33 nM -1.09% | 10000 nM 4.8%

O=c1[nH]cnc2c1ncn2[C@H]1CC[C@@H](CO)O1 [didanosine]
inactive: 1 nM 0.07% | 8.33 nM -2.03% | 100 nM 2.16% | 833.33 nM 3.97% | 10000 nM -1.54%

CSCC[C@H](NC(=O)[C@H](CC(C)C)NC(=O)[C@@H](Cc1c[nH]c2ccccc12)NC(=O)[C@H](Cc1ccccc1)N(C)C(=O)[C@@H](Cc1c[nH]c2ccccc12)NC(=O)[C@@H](N)CCCNC(=N)N)C(N)=O [antagonist-g]
inactive: 1 nM 2.09% | 8.33 nM 0.43% | 100 nM -0.05% | 833.33 nM 1.24% | 10000 nM -1.09%

CCCC[C@]1(CC)CS(=O)(=O)c2cc(CNC(CC(=O)O)CC(=O)O)c(OC)cc2[C@@H](c2ccccc2)N1
inactive: 1 nM 3.94% | 8.33 nM 3.04% | 100 nM 5.12% | 833.33 nM 1.44% | 10000 nM 1.53%

NC(=O)C(c1ccccc1)(c1ccccc1)[C@@H]1CCN(CCc2ccc3c(c2)CCO3)C1 [darifenacin]
inactive: 1 nM -1.18% | 8.33 nM 0.61% | 100 nM 2.83% | 833.33 nM 0.42% | 10000 nM -5.65%

CCn1c2ccccc2c2cc(CNCc3ccccc3OC)ccc21
inactive: 1 nM 3.14% | 8.33 nM 2.16% | 100 nM 0.25% | 833.33 nM -1.14% | 10000 nM -6.1%

C=CC(=O)Nc1ccc2ncnc(Nc3cccc(Br)c3)c2c1
inactive: 1 nM -0.46% | 8.33 nM -1.31% | 100 nM -13.7% | 833.33 nM -13.8% | 10000 nM -13.2%

c1cc2c(c(N3CCNCC3)c1)OCCO2 [eltoprazine]
inactive: 1 nM 3.51% | 8.33 nM 2.36% | 100 nM 2.47% | 833.33 nM -1.11% | 10000 nM -4.55%

CCOc1cc2ncc(C#N)c(Nc3ccc(F)c(Cl)c3)c2cc1NC(=O)/C=C/CN(C)C [pelitinib]
inactive: 1 nM -2.05% | 8.33 nM -5.13% | 100 nM -7.91% | 833.33 nM -5.27% | 10000 nM 2.95%

CCN(CC)CCN[C@@H](C(=O)OCCC(C)C)c1ccccc1 [camylofine-chlorhydrate]
inactive: 1 nM -0.61% | 8.33 nM -0.68% | 100 nM -1.25% | 833.33 nM 0.17% | 10000 nM -1.1%

NC(=O)CN1CC(O)CC1=O (stereo not given) [oxiracetam]
inactive: 1 nM 1.13% | 8.33 nM 0.12% | 100 nM 0.71% | 833.33 nM 4.22% | 10000 nM 0.29%

C=C1C[C@@]2(O)O[C@@]3(C[C@H]2C(C)C)[C@@H](C)CC[C@@H]13 [curcumol]
inactive: 1 nM -2.21% | 8.33 nM -1.48% | 100 nM 1.91% | 833.33 nM 0.52% | 10000 nM -2.49%

C[N+](C)(C)CCOC(=O)CCC(=O)OCC[N+](C)(C)C [succinylcholine-chloride]
inactive: 1 nM 2.27% | 8.33 nM -1.42% | 100 nM -2.35% | 833.33 nM 0.85% | 10000 nM 0.28%

CCc1nc(-c2cccc(C)c2)c(-c2ccnc(NC(=O)c3ccccc3)c2)s1
inactive: 1 nM 1.89% | 8.33 nM -0.27% | 100 nM -3.38% | 833.33 nM -1.52% | 10000 nM -4.97%

Cc1ccc(CCCO)c(NCc2ccc3nc(NCCCN4CCOCC4)n(Cc4nc(C)ccc4O)c3c2)c1
inactive: 1 nM 0.48% | 8.33 nM -0.28% | 100 nM -0.6% | 833.33 nM -1.09% | 10000 nM -1.76%

FC(F)(F)C(F)(F)C(F)(F)N(C(F)(F)C(F)(F)C(F)(F)F)C(F)(F)C(F)(F)C(F)(F)F [perfluamine]
inactive: 1 nM -4.49% | 8.33 nM -1.58% | 100 nM -5.22% | 833.33 nM -3.78% | 10000 nM -1.62%

O=C(CC(c1ccccc1)c1ccccc1)N1CCN(C(c2ccccc2)c2ccccc2)CC1
inactive: 1 nM -0.56% | 8.33 nM -1.82% | 100 nM -3.93% | 833.33 nM 1.53% | 10000 nM 3.27%

CN1CCN(c2ncc(-c3cc(Cl)cc(Cl)c3Cl)c(N)n2)CC1 [sipatrigine]
inactive: 1 nM -3.16% | 8.33 nM -4.99% | 100 nM -2.74% | 833.33 nM -3.24% | 10000 nM 2.7%

COc1cc(C=O)ccc1O [vanillin]
inactive: 1 nM 1.74% | 8.33 nM 0.89% | 100 nM 1.04% | 833.33 nM -1.54% | 10000 nM -2.8%

O=C(CN1CCNCC1)NC1CCCCC1 [esaprazole]
inactive: 1 nM -1.96% | 8.33 nM -1.47% | 100 nM -0.45% | 833.33 nM -0.95% | 10000 nM -1.46%

Cc1nc(-c2cn3c(n2)-c2ccc(-c4cnn(C(C)(C)C(N)=O)c4)cc2OCC3)n(C(C)C)n1 [taselisib]
inactive: 1 nM 3.71% | 8.33 nM 1.62% | 100 nM -1.05% | 833.33 nM -1.92% | 10000 nM -8.91%

C[C@@H](c1ccc2nccn2c1)n1nnc2ncc(-c3cnn(C)c3)nc21 [savolitinib]
inactive: 1 nM 0.39% | 8.33 nM -0.4% | 100 nM -0.3% | 833.33 nM 0.87% | 10000 nM 1.9%

Fc1ccccc1CNCc1ccc(-c2ccnc3[nH]ccc23)cc1
inactive: 1 nM 4.68% | 8.33 nM 2.19% | 100 nM 0.04% | 833.33 nM -1.5% | 10000 nM -7.9%

COc1ccc(OC)c(CN(C(C)=O)c2cc(F)ccc2Oc2ccccc2)c1
inactive: 1 nM 1.17% | 8.33 nM -0.16% | 100 nM 4.26% | 833.33 nM 3.55% | 10000 nM 2.47%

N#CC(Cc1ccc(O)cc1)c1ccc(O)cc1 (stereo not given) [diarylpropionitrile]
inactive: 1 nM -1.07% | 8.33 nM 1.57% | 100 nM -1.11% | 833.33 nM -3.56% | 10000 nM -1.54%

CCCN(CCC)C(=O)C1=Cc2ccc(-c3ccc(C(=O)N4CCCC4)cc3)cc2N=C(N)C1 [motolimod]
inactive: 1 nM 0.77% | 8.33 nM 0.05% | 100 nM 1.88% | 833.33 nM 1.37% | 10000 nM -1.01%

COc1cccc(OCCCN)c1-c1cc(Nc2cnc(C#N)cn2)n[nH]1
inactive: 1 nM -0.1% | 8.33 nM 0.79% | 100 nM -1.17% | 833.33 nM -4.06% | 10000 nM -3.92%

COc1ccc(CNC(=O)Nc2ncc([N+](=O)[O-])s2)cc1
inactive: 1 nM -1.91% | 8.33 nM 2.48% | 100 nM -0.26% | 833.33 nM -1.47% | 10000 nM 2.28%

CC(CNC1CCCCC1)OC(=O)c1ccccc1 (stereo not given) [hexylcaine]
inactive: 1 nM 2.92% | 8.33 nM -0.38% | 100 nM -0.1% | 833.33 nM -11% | 10000 nM -2.93%

CC1(C)CC[C@]2(C(=O)O)CC[C@]3(C)C(=CC[C@@H]4[C@@]5(C)CC[C@H](O)C(C)(C)[C@@H]5CC[C@]43C)[C@@H]2C1 [oleanolic-acid]
inactive: 1 nM -0.65% | 8.33 nM -0.09% | 100 nM 0.47% | 833.33 nM -0.94% | 10000 nM -0.53%

C[C@H](CCC(=O)O)[C@H]1CC[C@H]2[C@@H]3CC[C@@H]4C[C@H](O)CC[C@]4(C)[C@H]3C[C@H](O)[C@]12C [deoxycholic-acid]
inactive: 1 nM -0.18% | 8.33 nM 0.25% | 100 nM -1.84% | 833.33 nM -1.15% | 10000 nM -0.42%

O=C(O)C[CH2][Ge](=[O])[O][Ge](=[O])[CH2]CC(=O)O [propagermanium]
inactive: 1 nM -0.42% | 8.33 nM 1.44% | 100 nM 3.85% | 833.33 nM -0.73% | 10000 nM -2.33%

NS(=O)(=O)c1cc2c(cc1C(F)(F)F)NC(Cc1ccccc1)NS2(=O)=O (stereo not given) [bendroflumethiazide]
inactive: 1 nM -0.89% | 8.33 nM -3.12% | 100 nM -0.42% | 833.33 nM -1.39% | 10000 nM 0.82%

O=C1c2ccccc2CCC1CNCCc1ccc(O)cc1 (stereo not given)
inactive: 1 nM 0.05% | 8.33 nM -1.18% | 100 nM -2.27% | 833.33 nM -0.45% | 10000 nM -0.46%

O=[N+]([O-])c1cc(O)c(O)c([N+](=O)[O-])c1
inactive: 1 nM -0.65% | 8.33 nM -3.05% | 100 nM -3.12% | 833.33 nM 1.93% | 10000 nM -3.2%

CN(C)CCOC(=O)COc1ccc(Cl)cc1 [meclofenoxate]
inactive: 1 nM 2.47% | 8.33 nM 0.23% | 100 nM 1.17% | 833.33 nM 1.28% | 10000 nM 1.66%
